GDH-TPI inh = counter-screen for M. tuberculosis FBA inhibitors: GDH-TPI coupled enzymes | 360,000 compounds, 1.2% hits | inhibition, % at 4.8 µM | GDH-TPI coupled enzyme counterscreen, NADH absorbance | AID 588335; in the data active = inhibition above about 30%;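 note: 0% = DMSO wells and 100% = wells lacking the enzyme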
Mtb UGM inh = blocks M. tuberculosis UGM enzyme; P9WIQ1; purified UGM, fluorescence polarization probe displacement; inhibition, % at 10 µM; 320,000 compounds, 0.06% hits; AID 504406; in the data active = inhibition above about 10%, passing the limit was not always enough; inconclusive = no clear call, values can overlap the other calls
Mtb FBA inh = inhibits M. tuberculosis FBA enzyme. purified M. tuberculosis FBA, fluorescence read-out. AID 588726. 360,000 compounds, 2.3% hits. P9WQA3. inhibition, % at 1 µM; in the data active = inhibition above about 27%;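 note: 0% = vehicle and 100% = reference inhibitor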
Mtb bLac sens = beta-lactam sensitization of Mtb H37Rv; 330,000 compounds, 0.27% hits; M. tuberculosis H37Rv growth with meropenem, percent inhibition; inhibition, % at 25 µM; call rule not given here;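 note: growth measured after seven days incubation then overnight dye step; 0% = bacteria only wells and 100% = bacteria with antibiotic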
Rv3671c inh = inhibitors of M. tuberculosis serine protease Rv3671c | P9WHR9 | inhibition, % at 5.96 µM | 320,000 compounds, 0.048% hits; in the data active = inhibition above about 38%;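 note: extracellular domain of Rv3671c used as enzyme; 0% = enzyme with DMSO and 100% = no enzyme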
Target sequence (P9WHR9 whole entry, looked up, the tested form may be a part): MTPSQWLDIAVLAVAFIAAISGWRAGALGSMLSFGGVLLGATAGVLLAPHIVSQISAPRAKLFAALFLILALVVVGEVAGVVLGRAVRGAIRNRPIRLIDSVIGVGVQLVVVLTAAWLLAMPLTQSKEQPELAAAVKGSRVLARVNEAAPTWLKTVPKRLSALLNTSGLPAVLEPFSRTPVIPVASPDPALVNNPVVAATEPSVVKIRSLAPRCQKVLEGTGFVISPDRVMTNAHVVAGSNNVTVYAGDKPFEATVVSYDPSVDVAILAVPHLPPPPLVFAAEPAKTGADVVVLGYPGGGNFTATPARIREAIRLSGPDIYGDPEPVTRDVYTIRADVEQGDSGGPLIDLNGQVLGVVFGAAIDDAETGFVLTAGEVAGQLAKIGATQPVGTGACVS
* = called active by the depositor. The list is not random: actives were taken first. Their share in the collection is about 3.5%.

For O=[N+]([O-])c1ccc(NN=Cc2ccco2)nc1 the results were GDH-TPI inh 33.5* and Mtb FBA inh -12.9.
For Cc1ccn2c(C(=O)N/N=C\c3cccs3)c(C)nc2c1 the results were GDH-TPI inh 62.4*, Mtb UGM inh 0.0, Mtb FBA inh 0.2, Mtb bLac sens -13.9 and Rv3671c inh 2.0.
`COc1ccc(-n2c(=O)/c(=C\c3cccs3)s/c2=C(/C#N)C(=O)NCCN2CCOCC2)cc1` gave GDH-TPI inh 34.1*, Mtb UGM inh 0.4, Mtb FBA inh -4.7, Mtb bLac sens -1.4 and Rv3671c inh 0.4.
Screening O=C(COc1ccc(/C=N/NC(=O)c2ccncc2)cc1)Nc1cccc([N+](=O)[O-])c1 returned GDH-TPI inh 16.5, Mtb UGM inh 1.8, Mtb FBA inh 4.1, Mtb bLac sens 97.9 and Rv3671c inh -16.6.
For CCOc1ccc(N(Cc2cc3ccc(C)cc3[nH]c2=O)C(=O)COC)cc1 the results were GDH-TPI inh 8.6, Mtb UGM inh 1.9, Mtb FBA inh -3.2, Mtb bLac sens -6.8 and Rv3671c inh 6.3.
For Cc1cc(=O)oc2c3c(cc(OCC(=O)Nc4cccnc4)c12)OC(C)(C)CC3 the results were GDH-TPI inh 6.9, Mtb UGM inh -0.8, Mtb FBA inh 12.3, Mtb bLac sens 4.2 and Rv3671c inh -4.4.
CC(=O)c1ccc(Nc2c3c(nc4ccccc24)CCCC3)cc1 was read as GDH-TPI inh 37.4*, Mtb UGM inh 0.1, Mtb FBA inh 2.7, Mtb bLac sens 33.2 and Rv3671c inh -12.5.
For CC(=O)NCCNC(=O)C1Cc2c(-c3ccccc3)ccnc2O1 (stereo not drawn) the results were GDH-TPI inh 1.8 and Mtb FBA inh -1.3.
Screening O=C(O)CC(NNC(=O)c1ccccc1)C(=O)Nc1ccc([N+](=O)[O-])cc1 (stereo not drawn) returned GDH-TPI inh 31.4*, Mtb UGM inh -2.2, Mtb FBA inh 6.1, Mtb bLac sens -8.0 and Rv3671c inh 20.4.
O=C(c1ccc(CNS(=O)(=O)c2ccc(Br)cc2)cc1)N1CCCCC1 was read as GDH-TPI inh 1.0, Mtb UGM inh -1.0, Mtb FBA inh 5.2, Mtb bLac sens 18.5 and Rv3671c inh -5.7.
CC(C)C1S/C(=N/N=C/c2ccco2)NC1=O (stereo not drawn) was read as GDH-TPI inh 57.4*, Mtb UGM inh 0.2, Mtb FBA inh -4.4, Mtb bLac sens 12.2 and Rv3671c inh -9.0.
For N#Cc1c(C(F)(F)F)cc(-c2ccc(Cl)cc2)[nH]c1=O the results were GDH-TPI inh 3.8, Mtb UGM inh 4.9, Mtb FBA inh 177.3*, Mtb bLac sens 7.3 and Rv3671c inh -8.6.
For O=C(NCc1ccco1)c1ccc(S(=O)(=O)N2CCOCC2)cc1 the results were GDH-TPI inh 0.6, Mtb UGM inh -2.2, Mtb FBA inh 2.5, Mtb bLac sens 1.5 and Rv3671c inh 0.3.
For N#Cc1cc(-c2ccccc2)nc(NN)n1 the results were GDH-TPI inh 32.0*, Mtb UGM inh -1.4, Mtb FBA inh -2.3, Mtb bLac sens -5.2 and Rv3671c inh -10.5.
For N=c1c(C(=O)NCc2ccc(F)cc2)cc2c(=O)n3ccccc3nc2n1Cc1ccco1 the results were GDH-TPI inh 6.7, Mtb UGM inh -0.2, Mtb FBA inh 38.0*, Mtb bLac sens 95.4 and Rv3671c inh 9.5.
`C(=N\Nc1nc2ccccc2s1)/c1cccs1` gave GDH-TPI inh 42.5*, Mtb UGM inh -0.9, Mtb FBA inh 0.2, Mtb bLac sens 81.4 and Rv3671c inh 11.1.
For CCOc1ccc(NS(=O)(=O)c2ccc3[nH]c(=O)c(=O)[nH]c3c2)cc1 the results were GDH-TPI inh 3.8, Mtb UGM inh -1.9, Mtb FBA inh -3.4, Mtb bLac sens -6.8 and Rv3671c inh -10.9.
`O=C(O)c1ccccc1-c1ncc(-c2ccccc2)o1` gave GDH-TPI inh 18.3, Mtb UGM inh 3.0, Mtb FBA inh 123.1*, Mtb bLac sens -0.9 and Rv3671c inh -0.8.
Screening O=C(CNS(=O)(=O)c1cccs1)N1CCN(c2ccccc2F)CC1 returned GDH-TPI inh 6.5, Mtb UGM inh -1.6, Mtb FBA inh -0.5, Mtb bLac sens 3.0 and Rv3671c inh -11.3.
Screening CNC(=O)C1CCN(S(=O)(=O)c2c(C)noc2/C=C/c2cccc(OC)c2)CC1 returned GDH-TPI inh 31.7*, Mtb UGM inh -0.9, Mtb FBA inh 14.4, Mtb bLac sens inconclusive and Rv3671c inh -0.8.
`CCC1(C)Cc2ccccc2-c2nc(NCCO)n(-c3ccc(C)cc3)c(=O)c21` (stereo not drawn) gave GDH-TPI inh 16.6, Mtb UGM inh 1.0, Mtb FBA inh 162.7*, Mtb bLac sens 6.5 and Rv3671c inh 0.8.
Screening O=C(Cc1ccc([N+](=O)[O-])cc1)N/N=C/c1cccs1 returned GDH-TPI inh -3.2, Mtb UGM inh 1.6, Mtb FBA inh 1.6, Mtb bLac sens -0.1 and Rv3671c inh 5.7.
Screening CCN(C[C@H]1N[C@@](CC)(C(=O)OC)[C@H]2C(=O)N(C)C(=O)[C@@H]12)C(=O)C1CCCCC1 returned GDH-TPI inh 8.2, Mtb FBA inh 2.5, Mtb bLac sens -3.4 and Rv3671c inh 1.8.
`Cc1cc(C(F)(F)F)c(C#N)c(=O)[nH]1` gave GDH-TPI inh 15.2, Mtb UGM inh 4.1, Mtb FBA inh 136.7*, Mtb bLac sens 15.8 and Rv3671c inh -0.3.
`NC(=O)COc1ccc(/C=N/NS(=O)(=O)c2ccccc2)cc1` gave GDH-TPI inh 5.5, Mtb UGM inh 0.6, Mtb FBA inh -0.2, Mtb bLac sens 1.2 and Rv3671c inh 3.1.
`COc1ccccc1-n1c(=S)sc2c(=O)n(Cc3ccco3)c(SC)nc21` gave GDH-TPI inh 39.6*, Mtb UGM inh 0.0, Mtb FBA inh -0.4, Mtb bLac sens 73.5 and Rv3671c inh -6.0.
`CCOC(=O)c1sc(=S)n(-c2ccccc2Cl)c1C` gave GDH-TPI inh 39.3*, Mtb UGM inh -0.7, Mtb FBA inh 2.5, Mtb bLac sens -4.3 and Rv3671c inh 1.8.
For CCCCn1c(-c2ccc(Cl)c(Cl)c2)nc2cc3[nH]c(=O)c(C(C)C)nc3cc21 the results were GDH-TPI inh 20.1, Mtb UGM inh -1.8, Mtb FBA inh 10.2, Mtb bLac sens 9.9 and Rv3671c inh -11.3.
COc1ccc(/C(O)=C/C(=O)C(=O)Nc2c(C)n(C)n(-c3ccccc3)c2=O)cc1 was read as GDH-TPI inh 34.0*, Mtb UGM inh 1.7, Mtb FBA inh -1.5, Mtb bLac sens 10.5 and Rv3671c inh -13.1.
Screening CCCCCCSc1cc(-c2nc3cc(C)ccn3c2NCCCC)ccc1OC returned GDH-TPI inh 15.0, Mtb UGM inh 0.9, Mtb FBA inh 12.5, Mtb bLac sens -3.1 and Rv3671c inh 12.2.
CCC(C)N1CCN(C(=O)C2CCN(S(=O)(=O)c3c(C)noc3/C=C/c3ccco3)CC2)CC1 (stereo not drawn) was read as GDH-TPI inh 37.9*, Mtb UGM inh -2.0, Mtb FBA inh -0.5, Mtb bLac sens 5.2 and Rv3671c inh -2.1.
Screening COc1ccc(OCc2nnc(SCC(=O)Nc3ccccc3C#N)o2)cc1 returned GDH-TPI inh -8.8, Mtb UGM inh -0.8, Mtb FBA inh -0.2, Mtb bLac sens 2.8 and Rv3671c inh -5.8.
For Cc1ccc(C(=O)OCC(=O)NCCc2ccc(S(N)(=O)=O)cc2)o1 the results were GDH-TPI inh 0.8, Mtb UGM inh 5.3, Mtb FBA inh -1.3, Mtb bLac sens -4.9 and Rv3671c inh 3.5.
